# Among all 2,300 compounds or so, about 1,000 (43%) were called active. How the calls were made is not given here. So high a share suggests a set chosen from earlier hits. Some of the results follow. Entries that show only a call come without a potency. Potency and affinity values are given separately.
# Experiment: PhoP regulon inhibitor project modified counter assay, GFP fluorescence readout, dose response (AID 1985)
# Settings: S. Typhi, 4 h; series mostly up to 150 µM
row,SMILES,outcome
1,CC(C)NC(=O)Nc1ccc(Br)cc1Cl,inactive
2,CC1CC(C)CN(C(=O)c2ccc(NC(=O)c3ccc(=O)[nH]c3)cc2)C1 (stereo unspecified),inactive
3,COCCNC(=O)CN(C(=O)CCC(=O)Nc1ccccn1)c1ccc(F)c(Cl)c1,inactive
4,O=C(OCCCN1C(=O)c2ccccc2C1=O)c1ccco1,inactive
5,O=C(NCCOc1ccccc1)c1ncn[nH]1,inactive
6,CC(C)CCNC(=O)c1cc2c(s1)-c1ccccc1S(=O)(=O)C2,inactive
7,CN1CCc2c(sc3c2C(=O)NC(c2ccc4c(c2)OCO4)N3)C1 (stereo unspecified),inactive
8,NS(=O)(=O)c1ccc(CNc2ccc3ccccc3n2)cc1,inactive
9,CCOC(=O)C1CCN(C(=O)CCc2nc3ccccc3[nH]2)CC1,inactive
10,O=C(CSc1ccccc1)N1CCC(N2CCC(C(=O)N3CCCC3)CC2)CC1,inactive
11,Cc1c(CC(=O)N2CCC(C(N)=O)CC2)c(=O)oc2cc3c(cc12)CCC1(CCCCC1)O3,inactive
12,C#CCOCCOCCOCCNc1nc(N2CCN(C(=O)CCCCCCCCCCNC(=O)Cn3cc(CCCCCN)nn3)CC2)nc(N2CCN(C(=O)CCCCCCCCCCNC(=O)[C@@H]([C@H](C)O)n3cc(C)nn3)CC2)n1,inactive
13,Cc1nc2ccccn2c1/C(O)=C1\C(=O)C(=O)N(CCN2CCOCC2)C1c1cccnc1 (stereo unspecified),inactive
14,COc1cccc(/C=C/C(=O)c2cccc([N+](=O)[O-])c2)c1OC,inactive
15,CCOC(=O)c1ccc(N2Cc3ccccc3C2=NC(=O)c2cccc([N+](=O)[O-])c2)cc1,inactive
16,CC(C(=O)c1ccc2ccccc2c1)N1CCCCC1 (stereo unspecified),inactive
17,O=C(Nc1nnc(-c2cccs2)o1)c1cccc(C(F)(F)F)c1,inactive
18,O=C(Nc1nnc(-c2cccs2)o1)c1cccc(F)c1,inactive
19,COc1ccccc1C(=O)Nc1nnc(-c2ccc(Cl)cc2)o1,inactive
20,CCC(=O)Nc1nnc(-c2ccco2)o1,inactive
21,C=CCn1c(O)c(N=NC(=O)c2cccnc2)c2cc(Br)ccc21,inactive
22,O=C(N/N=C/c1cccc(OCc2ccccc2)c1)c1cccs1,inactive
23,NC1=NC(c2cccc(O)c2)n2c(nc3ccccc32)N1 (stereo unspecified),inactive

row,SMILES,outcome
1,CCOC(=O)c1ccccc1-n1c(C)cc(C2N=C(N)Nc3nc4ccccc4n32)c1C (stereo unspecified),inactive
2,Cc1cc(C)c(S(=O)(=O)Nc2ccccc2C(=O)OCC(=O)NCc2ccccc2)c(C)c1,inactive
3,NC(=O)c1ccsc1NC(=O)c1ccc2c(c1)CCCC2,inactive
4,COc1ccc(N2CCN(c3cc(C)c4ccc(O)cc4n3)CC2)cc1,inactive
5,CCOC(=O)C(CC)Sc1ccc2nnc(-c3cccnc3)n2n1 (stereo unspecified),inactive
6,COc1ccc(OC)c(C2=NO[C@@H]3C(=O)N(c4cc(Cl)ccc4OC)C(=O)[C@H]23)c1,inactive
7,Fc1cccc(NC(=S)NCc2ccc(Cl)cc2)c1,inactive
8,O=[N+]([O-])c1cccnc1S(=O)(=O)c1ccccc1,inactive
9,CCCCCNc1nc(N2CCCC2)c2c(c1C#N)CCN(C)C2,inactive
10,O=C(NCCO)C(=O)c1c(-c2ccc(Cl)cc2)cc2ccccn12,inactive
11,COCCn1c(SCC(=O)Nc2nnc(C)s2)nnc1-c1c[nH]c2ccccc12,inactive
12,CCCCNC(=O)NS(=O)(=O)c1ccc(C(=O)OC)o1,inactive
13,CCCCC(=O)Nc1ccc(F)c(Cl)c1,inactive
14,O=C(COc1ccc(Cl)cc1)Nc1cccc(-c2ccc3nncn3n2)c1,inactive
15,Cc1ccc(NC(=O)c2cc(NC(=O)CCCC(=O)O)ccc2Cl)cc1Cl,inactive
16,O=C(Cc1ccccc1)NCC(=O)Nc1cccc(Cl)c1,inactive
17,Cc1cccc(NC(=O)CSc2nc3c([nH]c4ccccc43)c(=O)n2C)c1,inactive
18,CCC(Sc1nc2ccncc2[nH]1)C(=O)Nc1ccc(C)c(Cl)c1 (stereo unspecified),inactive
19,Nn1cnnc1SCC(=O)Nc1ccc(C2CCCCC2)cc1,inactive
20,Cc1cnc(C(=O)OCC(=O)Nc2cccc(Cl)c2)cn1,inactive
21,CCS(=O)(=O)N1CCN(C2CCC(c3ccccc3)CC2)CC1 (stereo unspecified),inactive
22,C[N+]12CN3CN(CN(C3)C1)C2,inactive
23,CC1CCN(CCC(=O)Nc2ccc(Cl)cc2)CC1,inactive

row,SMILES,outcome
1,CCOC(=O)c1ccc(NC(=O)CSC(=S)N2CCOCC2)cc1,inactive
2,COCc1[nH]nc2c1C(c1c(F)cccc1Cl)C(C#N)=C(N)O2 (stereo unspecified),inactive
3,CCOC(=O)c1cnn2c1[nH]c(=O)c1ccccc12,inactive
4,O=C(CCC(=O)Nc1nnc(C2CCCCC2)s1)NCC1CCCO1 (stereo unspecified),inactive
5,CCCC1C(c2ccc(OC)cc2)C(C#N)(C#N)C2(C#N)CC1(N)NC2=O (stereo unspecified),inactive
6,COc1ccc(C2CC(=O)N3CN(Cc4ccco4)CSC3=C2C#N)cc1 (stereo unspecified),inactive
7,CCOC(=O)c1sc(N)c(C(=O)OC)c1C,inactive
8,CC(C)c1cc(C(=O)Nc2ccc3c(c2)OCO3)no1,inactive
9,Oc1ccc(C=Nc2cccc3ncccc23)c(O)c1,inactive
10,Cc1nc2ccccc2nc1N/N=C/c1ccc(O)cc1O,inactive
11,Oc1ccc(C=NC2CCCCC2)c(O)c1,inactive
12,Oc1ccc(C=Nc2ccc3ncccc3c2)c(O)c1,inactive
13,Cc1cc(C=O)c(O)cc1O,inactive
14,Cc1oc(/N=C/c2ccc(O)cc2O)c(C#N)c1C,inactive
15,CCOc1ccccc1NC1=NC2CS(=O)(=O)CC2S1 (stereo unspecified),inactive
16,Cc1ccc(-c2cc(N)nc(-c3ccccc3)c2)cc1,inactive
17,O=C(CN(C(=O)CNS(=O)(=O)c1ccccc1)C1CCCC1)NCc1ccco1,inactive
18,CCN1CCN(c2cc(C)c3cc(NC(=S)N4CCN(c5ccccc5F)CC4)ccc3n2)CC1,inactive
19,COc1cccc(NC(=O)N2CCCC(C(=O)Nc3ccccc3OC)C2)c1 (stereo unspecified),inactive
20,COc1ccccc1NC(=O)CN1CCN(c2ccccc2)CC1,inactive
21,O=S(=O)(Nc1cccc(-c2cn3c(n2)SCC3)c1)c1ccc(F)cc1F,inactive
22,NC(=O)Oc1cccc(OC(N)=O)c1,inactive
23,CC(=O)c1ccc(OC(=O)c2cc3ccccc3oc2=O)cc1,inactive

row,SMILES,outcome
1,CCN(CC)c1cc(C)c2cc(NC(=O)c3ccccc3F)ccc2n1,inactive
2,COc1ccc(-n2cnc3c(sc4nc(N5CCOCC5)c5c(c43)CCCC5)c2=O)cc1,inactive
3,O=C(CCCCCn1c(=S)[nH]c2ccc(N3CCOCC3)cc2c1=O)NC1CCN(Cc2ccccc2)CC1,inactive
4,O=C(Nc1ccncc1)c1cc(-c2ccccn2)nc2ccccc12,inactive
5,CC(C)[C@H](NC(=O)c1ccccc1Cl)C(=O)Nc1nc(-c2ccccn2)cs1,inactive
6,Cc1cc(Cl)ccc1OCC(=O)Nc1nc(-c2cccnc2)cs1,inactive
7,CC1CC(C)CN(S(=O)(=O)c2ccc3c(c2)oc(=O)n3CC(=O)N(C)Cc2ccccc2)C1 (stereo unspecified),inactive
8,COc1ccccc1Nc1nc(Cl)c(C=O)s1,inactive
9,c1ccc2c(c1)CCc1ccccc1C2=C1CCNCC1,inactive
10,COc1ccc(Cn2nnnc2C(c2cc3ccc(OC)cc3[nH]c2=O)N2CCC(C)CC2)cc1 (stereo unspecified),inactive
11,Clc1ccc(CN2CCN(/N=C/c3ccco3)CC2)cc1,inactive
12,CCOc1ccc(N2C(=O)S/C(=C\c3ccc(O)c(OC)c3)C2=O)cc1,inactive
13,Fc1ccc(NC(=S)Nc2cc(-c3ccccc3)[nH]n2)cc1Cl,inactive
14,C/[N+]([O-])=C1\Cc2ccccc2C1=O,inactive
15,COc1ccc(CCN(C(=O)C(F)(F)F)C(C(=O)NC2CCCC2)c2cccs2)cc1 (stereo unspecified),inactive
16,O=C(O)c1cccc(NC2=Nc3cccc4cccc2c34)c1,inactive
17,Cc1cc(C)c2c(N)c(C(=O)c3ccc(Cl)c(Cl)c3)sc2n1,inactive
18,COc1ccc(Cl)cc1N(C)C(=O)CCNC(=O)Cn1cnc2ccccc2c1=O,inactive
19,Cc1cc(N2CCC(C)CC2)nc(NCc2ccccc2)n1,inactive
20,COc1ccc(Nc2cc(C)nc(NCc3ccccc3)n2)cc1,inactive
21,CN(C)C=NC(=O)c1cc(C(=O)c2ccc(Cl)cc2Cl)c[nH]1,inactive
22,CCN(CC)CCN(C(=O)c1cccc([N+](=O)[O-])c1)c1nc2ccc(OC)cc2s1,inactive
23,O=C(COc1ccc(Br)cc1CNCCc1ccccc1)NCc1ccccc1,inactive

row,SMILES,outcome
1,C=CCOc1ccc(Cl)cc1CNC1CCCC1,inactive
2,CC(=O)c1c(C)[nH]c(C(=O)OCC(=O)NCC(C)C)c1C,inactive
3,Cc1c(CN(C)C)c2c(n1Cc1ccccc1)C(=O)c1ccc(Br)cc1-2,inactive
4,NC(=O)c1ccc[n+]([C@H]2O[C@@H](COP(=O)([O-])OP(=O)(O)OC[C@H]3O[C@@H](n4cnc5c(N)ncnc54)[C@H](O)[C@@H]3O)[C@H](O)[C@@H]2O)c1,inactive
5,CCOC(=O)C(NC(=O)c1cccnc1)(Nc1cccc(C)n1)C(F)(F)F (stereo unspecified),inactive
6,Cn1c(=O)c(=O)n(C)c2cc(S(=O)(=O)N3CCc4ccccc43)ccc21,inactive
7,COc1ccc(-c2nc3cc(NC(=O)Cc4ccc(OC)c(OC)c4)ccc3o2)cc1,inactive
8,COC(=O)c1cc2oc(C)cc2n1CC(=O)Nc1ccc(C)c(C)c1,inactive
9,CC(C)OC(=O)Cn1c(=O)sc2ccccc21,inactive
10,CC(=O)Nc1ccccc1-c1nc2ccc(C(=O)N3CCN(c4cc(C)ccc4C)CC3)cc2[nH]c1=O,inactive
11,COc1ccc(Cl)cc1C(=O)C1CCCN(CCO)C1 (stereo unspecified),inactive
12,COc1c(Br)cc2c(C)c(C(=O)N3CCOCC3)oc2c1Br,inactive
13,CCCCCCOc1ccc(CN2CCN(CC)CC2)cc1,inactive
14,CCCN(CCC)c1nc(C)cc(C(C#N)c2nc3ccccc3o2)n1 (stereo unspecified),inactive
15,CN(CC(=O)NCc1ccncc1)S(=O)(=O)c1ccccc1,inactive
16,O=c1cc(-c2ccc(Cl)cc2)[nH][nH]1,inactive
17,Cc1cc(N=Nc2ccccc2)c(NCC(O)C(O)C(O)CO)cc1C (stereo unspecified),inactive
18,O=C1c2ccccc2C(=O)N1CCCP(=O)(O)CCc1ccccc1,inactive
19,Cc1ccc(C)c(N/C(N)=N/c2nc(C)cc(C)n2)c1,inactive

# From PubChem BioAssay AID1985 (Southern Research Specialized Biocontainment Screening …, 2009)
